Compounds with a hit are over-represented: about 2.3% of the library has one in this group of screens.
Giardia kill: kills Giardia lamblia. actives 0.15% (n = 340,000). activity change, % at 7.66 µM, hits read low. Giardia lamblia trophozoite viability. AID 540267; in the data active = activity change below about -80%; inconclusive = between about -30% and that limit;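 note: parasites exposed to compound for two days anaerobically before the ATP read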
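ATP-content bioluminescence gauges trophozoite survival. Cells (100/well) receive compound and incubate anaerobically for 48 hrs at 37 deg C; detection reagent follows for 15-30 min at room temperature.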
FUS suppressor: suppressors of FUS proteinopathy in yeast. S. cerevisiae FUS-expressing, growth rescue, OD600, 24 h. Potency, µM (series often up to 76.6 µM), actives largely listed as activators. actives 0.24% (n = 390,000); note: nearly all actives have a fitted effect of over 55% in size
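Steps: raffinose overnight preculture; dilution to OD 0.005 in 2% galactose minimal medium; compound addition (concentration series); 24hr at 30C, 99% humidity; absorbance read at 600 nm.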
TRPV1 agonist: human TRPV1 agonism | TRPV1-expressing cells, Fluo-8 calcium influx, agonist mode | activation, % at 8.33 µM | Q8NER1 | actives 0.19% (n = 320,000); in the data active = activation above about 80%; inconclusive = between about 30% and that limit
Target sequence (Q8NER1 whole entry, looked up): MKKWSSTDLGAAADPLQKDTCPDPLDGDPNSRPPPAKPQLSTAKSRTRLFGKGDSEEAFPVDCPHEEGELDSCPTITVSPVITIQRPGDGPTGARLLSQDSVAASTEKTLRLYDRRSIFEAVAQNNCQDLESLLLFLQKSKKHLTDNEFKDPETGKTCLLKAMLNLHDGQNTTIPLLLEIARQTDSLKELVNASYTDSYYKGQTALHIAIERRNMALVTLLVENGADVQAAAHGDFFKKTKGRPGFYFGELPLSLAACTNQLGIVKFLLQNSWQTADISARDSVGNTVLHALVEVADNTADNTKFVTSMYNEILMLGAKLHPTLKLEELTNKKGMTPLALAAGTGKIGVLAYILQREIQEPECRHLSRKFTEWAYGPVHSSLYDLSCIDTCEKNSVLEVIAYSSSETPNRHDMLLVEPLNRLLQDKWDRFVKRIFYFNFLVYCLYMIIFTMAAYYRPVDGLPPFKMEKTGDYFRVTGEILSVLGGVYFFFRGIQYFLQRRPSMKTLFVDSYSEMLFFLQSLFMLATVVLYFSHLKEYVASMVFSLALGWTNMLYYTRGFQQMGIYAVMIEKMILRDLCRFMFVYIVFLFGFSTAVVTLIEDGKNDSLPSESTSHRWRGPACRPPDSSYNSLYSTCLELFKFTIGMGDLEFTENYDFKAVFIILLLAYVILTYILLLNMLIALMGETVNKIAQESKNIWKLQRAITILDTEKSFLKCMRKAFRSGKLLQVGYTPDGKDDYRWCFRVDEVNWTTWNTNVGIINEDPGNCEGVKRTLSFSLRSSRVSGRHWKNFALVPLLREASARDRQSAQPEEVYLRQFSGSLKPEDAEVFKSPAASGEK
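Cells expressing TRPV1 were dye-loaded with Fluo-8 and read kinetically: 10 s baseline, 3 min after compound (agonist portion), then 2 min after EC20 capsaicin (allosteric enhancer portion). Calcium-bound dye fluorescence at 480/520 nm.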
TRPV1 PAM: enhances activation of the human vanilloid receptor TRPV1; TRPV1-expressing cells, Fluo-8 calcium influx, capsaicin EC20 potentiation; potentiation, % at 8.33 µM; actives 0.02% (n = 320,000); AID 540277; in the data active = potentiation above about 80%; inconclusive = between about 30% and that limit
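TRPV1-expressing cells were cultured overnight at 35.5C and loaded with Fluo-8 calcium dye for 40 to 90 min at room temperature. After a 10 s baseline, compound was added and calcium influx was read kinetically for 3 min (ex 480/em 520 nm).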
ELG1 DNA repair: inhibitors of ELG1-dependent DNA repair in HEK293T cells. HEK293T ELG1-luciferase reporter, luminescence, 16 h; DNA damage induced by 5-fluorouridine. Potency, µM (highest dose often 46.1 µM), most hits filed as inhibitors. actives 2.3% (n = 330,000). AID 504467; note: nearly all actives have a fitted effect of over 55% in size
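In this reporter screen, reduction of luminescence relative to DMSO vehicle indicated activity. Compounds and 5-fluorouridine were added together to 2,000 cells per well, incubated for 16 hr at 37 °C, then developed with ONE-Glo.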
Numbers stand for hits; i = inactive; ? = inconclusive; nt = no result shown. Unless noted, calls come from the whole dose curve; as a rule, active = well fitted curve in the direction sought with a large enough effect; inconclusive = small, poorly fitted or top-dose-only effect, or another doubt; inactive = no such curve, though single readings can be large; an effect the other way counts as inactive or inconclusive.

SMILES	Giardia kill	FUS suppressor	TRPV1 agonist	TRPV1 PAM	ELG1 DNA repair
COc1cccc(-c2ccc3ncnc(NCc4cccnc4)c3c2)c1	i	i	nt	nt	5.17µM
CCCCC(C(=O)NC1CCCC1)N(Cc1ccco1)C(=O)Cn1nnc(-c2ccc(F)cc2)n1 (configuration not stated)	i	i	i	?	16µM
Cc1ccc(-n2c(SCC(=O)N/N=C/c3c(C)nn(-c4ccccc4)c3C)nc3ccccc3c2=O)cc1	i	i	i	i	23.1µM
COc1ccc(CNC(=O)c2ccc3nc(-c4ccc(F)cc4)c(-c4ccc(F)cc4)nc3c2)cc1	nt	i	nt	nt	nt
Cc1ccc(-c2nnc(N3CCN(C(=O)COc4ccccc4)CC3)c3ccccc23)cc1	i	i	i	i	21µM
C=CCn1cc(C(=O)NCCCOCC)c(=O)c2cc(S(=O)(=O)N(CC)CC)ccc21	i	i	i	i	18µM
COc1cc(NC(=O)c2ccc(S(=O)(=O)N(C)c3ccccc3)cc2)cc(OC)c1	i	i	nt	nt	23.1µM
COc1ccccc1NC(=O)c1oc2ccccc2c1NC(=O)Cc1cccs1	nt	i	nt	nt	nt
O=C(CSc1ncnc2ccccc12)Nc1cc(S(=O)(=O)N2CCCCC2)ccc1Cl	i	nt	i	i	20.6µM
Cc1cc(C)cc(NC(=O)N2CCC(CN3CCCCCC3)CC2)c1	nt	i	nt	nt	nt
O=S(=O)(c1ccc(F)cc1)N1CN(Cc2ccco2)c2nc3ccccc3nc21	i	15.8µM	i	i	i
Cc1ccc2nc(NC(=O)C3CCN(S(=O)(=O)c4cccnc4)CC3)sc2c1	i	i	nt	nt	16.4µM
CCn1c(CCNC(=O)c2cccs2)nnc1SCC(=O)Nc1nc(-c2ccccc2)cs1	i	?	i	i	23µM
Clc1cccc(-c2nc(NCc3cccnc3)c3ccccc3n2)c1	i	i	i	i	7.3µM
S=C(Nc1ccc(Cl)cc1)c1nc2ccccc2s1	i	i	i	i	?
CNC(=O)/C(C#N)=C/c1c(N2CCN(c3cccc(Cl)c3)CC2)nc2c(C)cccn2c1=O	i	i	?	i	20.6µM
COCCn1nnnc1C(CC(C)C)N1CCN(c2nc3ccccc3s2)CC1 (configuration not stated)	i	i	i	i	i
Cc1cc(C)cc(N2CCn3c2nc2c3c(=O)n(Cc3c(F)cccc3Cl)c(=O)n2C)c1	nt	i	nt	nt	nt
Cc1ccc(OCC(=O)Nc2ccc(S(=O)(=O)N(Cc3ccccc3)c3ccccc3)cc2)cc1	nt	i	nt	nt	nt
CCCN(CCC)c1nc(Cl)nc(NCCN2CCOCC2)n1	i	i	i	i	23µM
COc1ccccc1[C@]1(C)ON(c2ccccc2C(F)(F)F)C1=O	i	i	i	i	20.6µM
COc1ccc(CCNC(=O)c2cc(=O)c3ccc(C)cc3o2)cc1OC	i	i	i	i	16µM
COc1ccc(C2C3=C(N=C4SCC(=O)N42)c2ccccc2CC3)cc1 (configuration not stated)	i	?	i	i	i
Cc1nc(N2CCC(C)CC2)c2c(C)c(C(=O)Nc3ccc(C(F)(F)F)cc3)sc2n1	i	i	i	i	i
C=CC[C@H](CC(=O)N[C@H](CO)Cc1ccccc1)C(=O)N[C@H](COC(=O)[C@@H](CC=C)CC(=O)OC(C)(C)C)Cc1c[nH]c2ccccc12	i	18µM	nt	nt	i
SMILES	Giardia kill	FUS suppressor	TRPV1 agonist	TRPV1 PAM	ELG1 DNA repair
COc1cccc(NC(=O)c2ccc3[nH]c(C)cc(=O)c3c2)c1	nt	i	nt	nt	nt
Cc1c(C(=O)N2CCN(Cc3ccc4c(c3)OCO4)CC2)sc2ncnc(N3CCN(c4ccccc4F)CC3)c12	i	i	i	i	6.51µM
O=S(=O)(c1cccc(F)c1)N1CCN(c2nc(-c3cccnc3)nc3ccccc23)CC1	i	i	nt	nt	10µM
O=[N+]([O-])c1ccc2c(c1)ncn2-c1ccccc1	i	i	i	i	?
CN(C)c1ccc(/C=C/c2ccc3ccccc3[n+]2C)cc1	i	nt	i	i	?
Cc1c(/C=N/NC(=O)CNc2ccccc2)c2ccccn2c1C(=O)c1ccc(Cl)cc1	i	nt	i	i	23µM
Cc1ccc(-c2[nH]ncc2/C=C(\C#N)C(=O)NC2CCCCC2)cc1	i	i	?	i	9.2µM
C=CCOc1cccc(/C=C2\C(=O)N(Cc3ccc(C)cc3)C(C)=C2C(=O)OC)c1	i	i	i	i	?
Cc1onc(-c2ccccc2Cl)c1C(=O)NCCCc1ccccc1	i	i	i	i	i
CCOC(=O)c1c(/N=C/N(C)C)sc(/C=N/Nc2ccccc2)c1-c1ccccc1Cl	i	i	i	i	20.6µM
N=c1c2c(ccn1Cc1ccccc1)Oc1ccc3ccccc3c1C2c1ccccc1 (configuration not stated)	nt	14.1µM	nt	nt	nt
C[C@H](CO)N1C[C@H](C)[C@@H](CN(C)S(=O)(=O)c2cccs2)Oc2ccc(NC(=O)CCC(F)(F)F)cc2C1=O	i	i	nt	nt	i
COc1ccc(CNCC(O)(c2ccccc2)c2ccccc2)cc1OC	i	i	i	i	23µM
Cc1ccc(NC(=O)Cc2nc(COC(=O)Cc3cccc(C(F)(F)F)c3)cs2)cc1	i	i	i	i	i
COc1ccc(Oc2nc(-c3ccccn3)nc3ccccc23)cc1	i	i	nt	nt	9.2µM
COc1ccc(Cc2noc(CN3CCN(Cc4cccc(Cl)c4)CC3)n2)cc1OC	i	i	?	i	23µM
Cc1ccc(C)[n+](CC(=O)c2ccc(-c3ccccc3)cc2)c1	i	i	i	i	7.3µM
COc1ccc(OC)c(Nc2nc(-c3ccncc3)nc3ccccc23)c1	i	i	i	i	?
CC(C(=O)NC1CCCC1)N(C(=O)Cn1nnc(-c2ccc(F)cc2)n1)c1ccccc1F (configuration not stated)	i	i	i	i	16µM
CCOC(=O)c1c(NC(=O)c2cccnc2)sc(C)c1C	i	i	i	i	i
O=C(Nc1ccc2c(c1)C(=O)N(CC1CCCO1)C2=O)c1ccc(Cl)c(Cl)c1 (configuration not stated)	i	i	?	i	9.2µM
Cc1cccc(N2CCN(C(=O)c3cc4c(=O)n(C)c5ccccc5c4n3C)CC2C)c1 (configuration not stated)	i	?	i	i	15µM
Cc1cn2c(=O)cc(COc3cccc(NC(=O)c4ccccc4C)c3)nc2s1	nt	i	nt	nt	nt
O=C(N/N=C/c1cccnc1)c1ccccc1OCc1ccc(Cl)cc1	nt	nt	?	i	23µM
COc1ccc(-c2cc(C(=O)O)c3c(C)nn(-c4ccccn4)c3n2)cc1	i	i	i	i	i
SMILES	Giardia kill	FUS suppressor	TRPV1 agonist	TRPV1 PAM	ELG1 DNA repair
Cc1ccc(NC(=O)c2oc3ccccc3c2COC(C)C)cc1S(=O)(=O)N1CCOCC1	i	?	nt	nt	18.3µM
CC(=O)C(=Cc1ccc(C(=O)O)cc1)C(C)=O	i	i	i	i	i
COc1ccc(-c2c(C)nn3c4c(cnc23)C(=O)CC(c2ccccc2)C4)cc1 (configuration not stated)	nt	i	nt	nt	nt
Nc1[nH]n2c(=O)cc(-c3ccccc3)nc2c1N=Nc1ccc(S(N)(=O)=O)cc1	i	i	i	i	i
COC(=O)[C@]12C[C@H](CC(=O)NCc3cccc(C(F)(F)F)c3)C(=O)N(Cc3ccc4c(c3)OCO4)C1=C[C@H](C(C)C)O[C@@H]2C1CC1	nt	8.9µM	nt	nt	nt
COc1ccccc1N=c1oc2cc(O)ccc2cc1C(=O)NCC1CCCO1 (configuration not stated)	i	i	?	i	6.5µM
S=c1[nH]nc(-c2n[nH]c3c2CCC3)n1N=Cc1c[nH]c2ccccc12	nt	i	nt	nt	nt
